Assay results published in PubChem BioAssay AID1159580 (chemical genetic matrix, 2015).
About 2,000 (36%) of roughly 5,500 compounds were called active. Another 18% or so got no clear call; they are omitted. Cut-off read from the data, not from the text of the source: active = normalized growth mostly below about 0.91 (no sharp cut-off); inconclusive = no clear call, values can overlap the other calls; inactive = mostly above about 0.92. Some of the results follow.

Assay: chemical genetic growth profiling, strain panel (AID 1159580);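 note: tested at 20 µM; growth read once vehicle control cultures reached saturation at 30 °C; 1 = growth at the plate median or of vehicle wells; lower values mean less growth of the strain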
Details: growth OD

Measured: normalized growth

CC(C)CCCC(C)[C@H]1CCC2C3C(=O)C=C4C[C@@H](O)CC[C@]4(C)C3CC[C@@]21C (stereo partly drawn)
inactive: S. cerevisiae deletion strains, locus YJL187C, strain SWE1, active compounds read low 1 | S. cerevisiae deletion strains, locus YJR043C, strain POL32, active compounds read low 1.01 | S. cerevisiae deletion strains, locus YJR066W, strain TOR1, active compounds read low 0.948 | S. cerevisiae deletion strains, locus YKL009W, strain mrt4, active compounds read low 1.07 | S. cerevisiae deletion strains, locus YKL068W, active compounds read low 1.01 | S. cerevisiae deletion strains, locus YKL085W, strain MDH1 (second series), active compounds read low 1.03 | S. cerevisiae deletion strains, locus YKL085W, strain MDH1, active compounds read low 1.03 | S. cerevisiae deletion strains, locus YKL160W, strain elf1, active compounds read low 0.981 | S. cerevisiae deletion strains, locus YKR001C, strain vps1, active compounds read low 1.05 | S. cerevisiae deletion strains, locus YKR026C, strain gcn3, active compounds read low 0.996 | S. cerevisiae deletion strains, locus YKR091W, strain srl3, active compounds read low 1 | S. cerevisiae deletion strains, locus YLL001W, strain dnm1, active compounds read low 0.998 | S. cerevisiae deletion strains, locus YLL026W, active compounds read low 1.01 | S. cerevisiae deletion strains, locus YLL041C, strain sdh2, active compounds read low 0.991 | S. cerevisiae deletion strains, locus YLR027C, strain aat2, active compounds read low 0.989 | S. cerevisiae deletion strains, locus YLR039C, strain RIC1, active compounds read low 1.08 | S. cerevisiae deletion strains, locus YLR058C, strain SHM2, active compounds read low 1.06 | S. cerevisiae deletion strains, locus YLR102C, strain apc9, active compounds read low 1.03 | S. cerevisiae deletion strains, locus YLR113W, strain HOG1, active compounds read low 0.975 | S. cerevisiae deletion strains, locus YLR221C, strain rsa3, active compounds read low 0.981 | S. cerevisiae deletion strains, locus YLR258W, strain gsy2, active compounds read low 1.02 | S. cerevisiae deletion strains, locus YLR262C, strain YPT6 (second series), active compounds read low 0.972 | S. cerevisiae deletion strains, locus YLR262C, strain YPT6, active compounds read low 1.09 | S. cerevisiae deletion strains, locus YLR268W, strain sec22, active compounds read low 1.07 | S. cerevisiae deletion strains, locus YLR320W, strain mms22, active compounds read low 1.03 | S. cerevisiae deletion strains, locus YLR330W, strain CHS5, active compounds read low 1.02 | S. cerevisiae deletion strains, locus YLR342W, strain FKS1 (second series), active compounds read low 1.07 | S. cerevisiae deletion strains, locus YLR342W, strain FKS1, active compounds read low 1 | S. cerevisiae deletion strains, locus YLR357W, strain rsc2, active compounds read low 1.06 | S. cerevisiae deletion strains, locus YLR370C, strain arc18, active compounds read low 0.984 | S. cerevisiae deletion strains, locus YLR371W, strain rom2, active compounds read low 1.03 | S. cerevisiae deletion strains, locus YLR384C, strain iki3, active compounds read low 0.997 | S. cerevisiae deletion strains, locus YLR418C, strain cdc73, active compounds read low 1.04 | S. cerevisiae deletion strains, locus YML016C, strain PPZ1, active compounds read low 1.03 | S. cerevisiae deletion strains, locus YML032C, strain rad52, active compounds read low 1.02 | S. cerevisiae deletion strains, locus YML120C, strain ndi1, active compounds read low 0.965 | S. cerevisiae deletion strains, locus YML124C, strain tub3, active compounds read low 1.02 | S. cerevisiae deletion strains, locus YMR058W, strain fet3, active compounds read low 0.992 | S. cerevisiae deletion strains, locus YMR078C, strain ctf18, active compounds read low 1.05 | S. cerevisiae deletion strains, locus YMR125W, strain sto1, active compounds read low 1.01 | S. cerevisiae deletion strains, locus YMR129W, active compounds read low 0.989 | S. cerevisiae deletion strains, locus YMR205C, strain PFK2, active compounds read low 1.05 | S. cerevisiae deletion strains, locus YMR223W, strain ubp8, active compounds read low 1.02 | S. cerevisiae deletion strains, locus YMR231W, strain pep5, active compounds read low 1 | S. cerevisiae deletion strains, locus YMR307W, strain GAS1, active compounds read low 1.11 | S. cerevisiae deletion strains, locus YNL067W, strain RPL9B, active compounds read low 1.02 | S. cerevisiae deletion strains, locus YNL071W, strain lat1, active compounds read low 0.993 | S. cerevisiae deletion strains, locus YNL183C, strain NPR1, active compounds read low 0.937 | S. cerevisiae deletion strains, locus YNL209W, strain ssb2, active compounds read low 1 | S. cerevisiae deletion strains, locus YNL233W, strain BNI4, active compounds read low 1.02 | S. cerevisiae deletion strains, locus YNL248C, strain rpa49, active compounds read low 0.934 | S. cerevisiae deletion strains, locus YNL250W, strain rad50, active compounds read low 1.03 | S. cerevisiae deletion strains, locus YNL271C, strain bni1, active compounds read low 1.05 | S. cerevisiae deletion strains, locus YNL298W, strain CLA4, active compounds read low 1.04 | S. cerevisiae deletion strains, locus YNL307C, strain MCK1, active compounds read low 1.05 | S. cerevisiae deletion strains, locus YNL322C, strain KRE1 (second series), active compounds read low 0.98 | S. cerevisiae deletion strains, locus YNR049C, strain mso1, active compounds read low 0.996 | S. cerevisiae deletion strains, locus YNR052C, strain pop2, active compounds read low 1.03 | S. cerevisiae deletion strains, locus YOL012C, strain htz1 1.19 | S. cerevisiae deletion strains, locus YOL147C, strain pex11, active compounds read low 1.01 | S. cerevisiae deletion strains, locus YOR001W, strain rrp6, active compounds read low 0.994 | S. cerevisiae deletion strains, locus YOR061W, strain CKA2, active compounds read low 1.05 | S. cerevisiae deletion strains, locus YOR069W, strain VPS5, active compounds read low 1.02 | S. cerevisiae deletion strains, locus YOR070C, strain gyp1, active compounds read low 0.999 | S. cerevisiae deletion strains, locus YOR080W, strain dia2, active compounds read low 1.04 | S. cerevisiae deletion strains, locus YOR083W, strain WHI5, active compounds read low 0.969 | S. cerevisiae deletion strains, locus YOR106W, strain vam3, active compounds read low 0.978 | S. cerevisiae deletion strains, locus YOR136W, strain idh2, active compounds read low 1.04 | S. cerevisiae deletion strains, locus YOR144C, strain elg1, active compounds read low 1.02 | S. cerevisiae deletion strains, locus YOR184W, strain ser1, active compounds read low 1.06 | S. cerevisiae deletion strains, locus YOR231W, strain MKK1, active compounds read low 1 | S. cerevisiae deletion strains, locus YOR265W, strain rbl2, active compounds read low 0.996 | S. cerevisiae deletion strains, locus YOR270C, strain vph1, active compounds read low 0.907 | S. cerevisiae deletion strains, locus YOR290C, strain snf2, active compounds read low 1.07 | S. cerevisiae deletion strains, locus YOR316C, strain cot1, active compounds read low 1.04 | S. cerevisiae deletion strains, locus YPL051W, strain arl3, active compounds read low 0.981 | S. cerevisiae deletion strains, locus YPL055C, strain LGE1, active compounds read low 1.05 | S. cerevisiae deletion strains, locus YPL078C, strain atp4, active compounds read low 0.935 | S. cerevisiae deletion strains, locus YPL106C, strain sse1, active compounds read low 1.08 | S. cerevisiae deletion strains, locus YPL240C, strain hsp82, active compounds read low 0.985 | S. cerevisiae deletion strains, locus YPL241C, strain CIN2, active compounds read low 1.01 | S. cerevisiae deletion strains, locus YPL256C, strain CLN2, active compounds read low 0.989 | S. cerevisiae deletion strains, locus YPR119W, strain clb2, active compounds read low 1.03 | S. cerevisiae deletion strains, locus YPR141C, strain kar3, active compounds read low 1.03 | S. cerevisiae deletion strains, locus YPR163C, strain tif3, active compounds read low 1.03 | S. cerevisiae deletion strains, locus YPR167C, strain met16, active compounds read low 1.04 | S. cerevisiae deletion strains, strain wtn01, active compounds read low 1.03 | S. cerevisiae strains, strain wild type, active compounds read low 1.02
